target: LCE2C; experiment: pooled miR-30 sensor sort-seq; sequence = guide strand; conditions: shRNA
Also: reference of the scale not given here.

Q: AGACTGCAGGGAAACATGGAGC was tested. Which sensor-assay potency score (higher = more potent) did it give?
A: The sensor-assay potency score (higher = more potent) was -2.06.

Q: How did the sensor-assay potency score (higher = more potent) turn out when AGCAAGAAGAGACTGCAGGGAA was run?
A: Its sensor-assay potency score (higher = more potent) is -0.624.

Q: How did the sensor-assay potency score (higher = more potent) turn out when CTGCAGGGAAACATGGAGCTGG was run?
A: Its sensor-assay potency score (higher = more potent) is -1.34.

Q: How did the sensor-assay potency score (higher = more potent) turn out when TGGTGGCTCAGGGAGCAGCCAC was run?
A: Its sensor-assay potency score (higher = more potent) is -2.45.

Q: For TTCACTCTCACAGCAGTCGGGG, which sensor-assay potency score (higher = more potent) is on record?
A: Its sensor-assay potency score (higher = more potent) is -0.831.

Q: How did the sensor-assay potency score (higher = more potent) turn out when TCACTCTCACAGCAGTCGGGGC was run?
A: The sensor-assay potency score (higher = more potent) was -1.13.

Q: Which sensor-assay potency score (higher = more potent) does the source give for ACACTTGGGAGGACACTTGGGA here?
A: Its sensor-assay potency score (higher = more potent) is 0.0104.

Q: With TCAGGGAGCAGCCACCAGCCCC as the sequence, how does the sensor-assay potency score (higher = more potent) read?
A: The sensor-assay potency score (higher = more potent) was -1.78.

Q: How did the sensor-assay potency score (higher = more potent) turn out when CACAGCAAGAAGAGACTGCAGG was run?
A: Its sensor-assay potency score (higher = more potent) is -2.53.

target: LCN1; experiment: as above; conditions: shRNA

Q: TGACACATCCTGAATCTCCTCG was tested. Which sensor-assay potency score (higher = more potent) did it give?
A: Its sensor-assay potency score (higher = more potent) is 1.02.

Q: TTGGCTTCCAGGTTGCCCCCTT was tested. Which sensor-assay potency score (higher = more potent) did it give?
A: The sensor-assay potency score (higher = more potent) was -0.189.

Q: For ATGCTCTCCGTGCTGAGTCCGC, which sensor-assay potency score (higher = more potent) is on record?
A: Its sensor-assay potency score (higher = more potent) is -1.5.

Q: Which sensor-assay potency score (higher = more potent) does the source give for TTCATCTCAGGGAACTCCCTGT here?
A: The sensor-assay potency score (higher = more potent) was 0.622.

Q: For TTCCAGGGTCGTGAGGGTCATG, which sensor-assay potency score (higher = more potent) is on record?
A: Its sensor-assay potency score (higher = more potent) is -1.33.
